Bioassay records: PubChem, several laboratories
Beta cell apopt – beta cell apoptosis inhibition; AID 435005; INS-1E cytokine-induced death, ATP luminescence, 48 h; percent of positive-control rescue, neutral wells zero; hit rate 0.8% among 300,000; protection from apoptosis, % (no concentration beside the values);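 active = Every replicate reaches about 75%, or at least half do and their mean reaches it too, limit read from the data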;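 also: 0% = cytokine-treated negative control wells and 100% = positive control rescue; higher means more ATP so stronger rescue from cytokine killing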
CSC inhib – cancer stem cell inhibition; AID 2717; inhibition, % at 7.5 µM; hit rate 1.1% among 300,000; cancer stem cell-like cells viability, luminescence; in the data active = inhibition above about 75%; tested in HMLE shEcad cells
SKKanGAS inh – blocks kanamycin growth of S. pyogenes SKKanGAS strain; inhibition, % at 7.5 µM; hit rate 1.3% among 300,000; BacTiter-Glo, 6 h; AID 1662;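 active = mean replicate score, as percent of positive control median, at least 50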;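 also: strain carries kanamycin resistance gene driven by streptokinase promoter and grows in 40 µg/ml kanamycin; loss of luminescence reflects streptokinase promoter inhibition or plain growth inhibition; 0% = median of DMSO wells and 100% = positive control at its reference dose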
PP1 inh – PP1-alpha (human) inhibition in PP5 counter-screen | P62136 | purified PP1alpha, OMFP fluorescence | inhibition, % at 6.7 µM | hit rate 0.9% among 320,000 | AID 2235;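 active = inhibition above the mean inhibition of all tested compounds plus 3 SD, computed separately for each screening campaign, cut at about 15% in these data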
Target sequence (P62136 whole entry, looked up): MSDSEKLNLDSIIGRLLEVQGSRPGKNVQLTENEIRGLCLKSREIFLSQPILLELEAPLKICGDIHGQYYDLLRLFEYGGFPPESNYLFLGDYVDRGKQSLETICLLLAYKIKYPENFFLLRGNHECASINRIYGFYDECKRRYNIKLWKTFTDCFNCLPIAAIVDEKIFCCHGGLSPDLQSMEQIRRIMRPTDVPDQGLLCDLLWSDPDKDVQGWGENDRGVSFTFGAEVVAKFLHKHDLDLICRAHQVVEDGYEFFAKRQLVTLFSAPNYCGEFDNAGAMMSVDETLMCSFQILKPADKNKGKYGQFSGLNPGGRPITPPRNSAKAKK
PP5 primary – blocks human protein phosphatase 5 activity | AID 1987 | hit rate 0.18% among 320,000 | inhibition, % at 6.7 µM | purified PP5c, OMFP substrate fluorescence;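 active = inhibition above the campaign's mean inhibition across all tested compounds plus 3 SD, cut at about 9.5% in these data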;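 also: 0% = DMSO only and 100% = 100 µM cantharidin control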
The depositor's hits bear a star; ? = inconclusive; . = not tested or not shown. This is a sample that favours compounds with a hit; in the whole collection about 3.1% have one here.

SMILES | Beta cell apopt | CSC inhib | SKKanGAS inh | PP1 inh | PP5 primary
Cc1ccc(CNC(=O)Cc2ccc(NC3=NC4CS(=O)(=O)CC4S3)cc2)cc1 (stereo not given) | 1 | -7 | 0 | 4 | 0
Cc1ccc(NC(=S)N/N=C/c2cccn2Cc2ccccc2F)cc1 | -3 | 14 | 5 | 5 | 1
Cc1occc1C(=O)N/N=C/c1c[nH]c2ccccc12 | 1 | 9 | -10 | 2 | -1
CC(C)Sc1cc(N2CCCC2)nc(-c2ccc(F)cc2)n1 | -1 | 0 | 76* | -8 | 1
O=C(Nc1ccc(Cl)c(Cl)c1)N1N=CCC1c1ccccc1 (stereo not given) | . | . | -4 | . | .
Fc1ccc(-c2cc(C(F)(F)F)nc(N3CCCCC3)n2)cc1 | 1 | 21 | 65* | -1 | -1
CCCNC(=O)c1c(N)n(-c2cccc(OC)c2)c2nc3ccccc3nc12 | 104* | 29 | 28 | 5 | 4
CCC(=O)N(C1=C(NC(C)C)C(=O)c2ccccc2C1=O)C(C)C | -3 | -1 | 7 | -2 | 1
O=C(Nc1ccc(-c2n[nH]c(=S)o2)cc1)c1ccccc1Br | 1 | -8 | 20 | 0 | 1
Cc1ccc(C(=O)N/N=C/c2ccc([N+](=O)[O-])s2)cc1 | -56 | -1 | ? | -1 | 2
CCN(CC)CCSc1nnc2c3ccccc3n(Cc3ccccc3)c2n1 | -1 | 79* | -1 | 2 | 0
CC1=NN(C(N)=S)C(=O)C1N=Nc1c(Br)cc(Br)cc1Br (stereo not given) | 13 | 77* | 66* | 8 | 4
CC(=O)Nc1ccc(S(=O)(=O)N2CCN(c3cc(C)nc4ccccc34)CC2)cc1 | 2 | -1 | -6 | -3 | 1
N#Cc1c(-c2ccccc2)c(C#N)c2nc3ccccc3n2c1N | 49 | 4 | 13 | 6 | 1
Cc1cc(O)c(Oc2cc(C)cc(O)c2O)c(O)c1 | -11 | 80* | 3 | 2 | 3
Cc1ccc(NC2=CC(=O)C(=O)c3ccccc32)cc1 | 100* | -8 | 24 | 0 | 2
COc1ccc(C(NC(C)=O)c2cc(Cl)c3cccnc3c2O)cc1 (stereo not given) | 95* | 107* | 53* | 2 | 1
Cc1[nH]c2ccc3ncccc3c2c1C | -2 | -5 | -6 | -4 | 2
C[C@H](NC(=O)[C@H]1N2C(=O)c3ccccc3C2SC1(C)C)C(=O)N1CCCCC1 (stereo not given in full) | 2 | -3 | 1 | -1 | -1
CCCCNc1c(-c2ccc(OC)c(Sc3ccc(OC)cc3)c2)nc2ccccn12 | . | 101* | ? | 9 | 1
CCNC(=O)Nc1nc2ccccc2s1 | -1 | -4 | 11 | -6 | 0
CC(CNC(=O)c1ccc(OC2CCN(Cc3ccccn3)CC2)cc1)Oc1cccnc1 (stereo not given) | 100* | -8 | -3 | -2 | 1
COc1ccc(C(NC(=O)C(C)C)c2ccc3cccnc3c2O)cc1 (stereo not given) | 104* | 104* | 55* | 9 | 2
C#C[C@]1(O)CC[C@H]2[C@@H]3CCc4cc(OC5CCCC5)ccc4[C@H]3CC[C@@]21C | 4 | 98* | 103* | 6 | 3
Cc1cc(N/N=C/c2ccccc2Cl)nc(NCc2ccccc2)n1 | 35 | 94* | 15 | 17* | 6
SMILES | Beta cell apopt | CSC inhib | SKKanGAS inh | PP1 inh | PP5 primary
O=C(N/N=C/c1ccccn1)c1ccc(Cl)c(Cl)c1 | 18 | 25 | 53* | 0 | 0
Cc1c(C(C)(C)O)[nH]c2ccc(C(F)(F)F)cc12 | 5 | -10 | 11 | 7 | 8
C=C(C)C1CC=C(C)/C(=N/NC(=O)CNc2ccc(C)cc2C)C1 (stereo not given) | -4 | -1 | -14 | -4 | 1
O=C(NCc1cccnc1)/C(=C/c1ccc(-c2cccc(Cl)c2)o1)S(=O)(=O)c1ccccc1 | 112* | 100* | -2 | 1 | -1
CCCNC(=O)c1ccc2c(=O)n3c(-c4ccc(C)cc4)csc3nc2c1 | -12 | 3 | -5 | 2 | 3
CCc1cccc(NC(=O)C2CCN(c3ncnc4sc(C)c(C)c34)CC2)c1 | 4 | 37 | . | . | .
O=C(Nc1ccc(F)cc1)Nc1cc(OCC(F)(F)F)cc(OCC(F)(F)F)c1 | 106* | 51 | 78* | 4 | 4
C(=C\c1nccc2c1[nH]c1ccccc12)/c1ccccc1 | 13 | 70 | 9 | 5 | 3
Cc1ccc(NS(=O)(=O)c2ccc(C(=O)N3CCCC(C(F)(F)F)C3)cc2)cc1 (stereo not given) | . | 1 | -2 | 1 | 2
Cc1c(N2C(=O)C3C4C=CC(C4)C3C2=O)c(=O)n(-c2ccccc2)n1C (stereo not given) | -8 | 0 | 2 | -2 | -2
COC/C=C/C1=CC2=CC(=O)C(C)(OC(=O)c3cnc4ccccc4n3)C(=O)C2=CN1CCc1c[nH]c2ccccc12 (stereo not given) | 5 | 2 | 5 | 17* | 2
Cc1ccc(/C=C/C(=O)OCC(=O)c2ccc3c(c2)NC(=O)CO3)o1 | -1 | -10 | . | . | .
O=[N+]([O-])c1cc(Br)cc(C=Nc2ccc3c(c2)OCO3)c1O | 7 | 18 | 54* | -3 | 0
COc1ccc(C(CNC(=O)C(=O)NC2CCCC2)N2CCN(C)CC2)cc1 (stereo not given) | -1 | 2 | -8 | 1 | 0
COc1ccc2sc(-c3ccc(SC)cc3)c(-c3ccc(O)cc3)c2c1 | 17 | 107* | . | . | .
C=C(C)C(=O)Nc1cccc(C2=NOC3(C2)C[C@@H](C(N)=O)N(C(=O)c2cc([N+](=O)[O-])cc([N+](=O)[O-])c2)C3)c1 (stereo not given in full) | -6 | 0 | 2 | 3 | 5
Cc1nc2ccccn2c1C(=O)NNS(=O)(=O)c1ccc(C(C)(C)C)cc1 | 32 | -10 | -2 | 3 | -2
O=C(Nc1nnc(C2=COCCO2)o1)c1cccc(F)c1 | 6 | 23 | 63* | 0 | 4
CC(C)CN=C(NS(=O)(=O)c1ccccc1)C(Cl)(Cl)Cl | 1 | 147* | -4 | -3 | -2
NS(=O)(=O)c1cccc(NC(=O)CSc2nnc(C3CC3)n2-c2ccccc2)c1 | -4 | -11 | . | . | .
O=C(C(=O)c1ccc(O)cc1)c1ccccc1 | -12 | -4 | 4 | 2 | 1
CC(C)(C)c1ccc(O)c(O)c1 | -7 | 86* | . | -1 | 0
Cc1sc2ncnc(N3CCC(C(=O)Nc4ccc(Cl)c(Cl)c4)CC3)c2c1C | 10 | 70 | . | -1 | 0
CCOC(=O)CC1CCCCN1C(=O)c1cc(COc2cccc3cnccc23)on1 (stereo not given) | 96* | 9 | -4 | -1 | -2
Cc1ccc(C(=O)O)cc1NC(=S)NC(=O)c1ccc([N+](=O)[O-])c(C)c1 | -1 | 12 | . | 1 | 0
Oc1ccc(CNc2ccccc2)c2cccnc12 | 105* | 19 | -3 | 4 | -1
